This passage reports outcome and AC50 results from PubChem BioAssay (EPA / NIEHS).

A word on the AC50: it is the concentration giving half of the maximal activity seen.

Structures are written as SMILES. Records with an inconclusive call do not appear. Activity calls are given as the source filed them. The calls were made as follows: active = hit-call score of the fitted dose curve at least 0.9, where 1 is the maximum; inconclusive = response in the unintended direction; inactive = score below 0.9.

For assay [1], the target named is human Thyroid hormone Receptor alpha (TRa), THRA (gene 7067) (UniProt P10827). As to the kind of experiment: ATG_hTRa_XSP1: Attagene TRANS-FACTORIAL Multi-Species (XSP1) HepG2 Assay for human Thyroid hormone Receptor alpha (TRa) (AID 2283805). The gist of the method: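 Reporter transcripts from the human TRa-Gal4 TRANS unit quantified by RT-PCR, fluorescent labeling and capillary electrophoresis after 24 hours of chemical exposure in transfected HepG2 cells; medium contains 3 nM 6-alpha-fluorotestosterone. Positive direction fit against DMSO.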

In assay [2] the target is zebrafish Thyroid Hormone Receptor alpha (TRa), thraa (gene 30670) (UniProt Q98867). Briefly: ATG_zfTRa_XSP1: Attagene TRANS-FACTORIAL Multi-Species (XSP1) HepG2 Assay for zebrafish Thyroid Hormone Receptor alpha (TRa) (AID 2283807). The gist of the method: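 Reporter transcripts driven by a chimeric zebrafish TRa–Gal4 protein were measured by RT-PCR with fluorescent labelling and capillary electrophoresis. These came from transiently transfected HepG2 cells after 24 h chemical exposure, with 3 nM 6-alpha-fluorotestosterone added; baseline was DMSO.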

The target in assay [3] is human Thyroid hormone Receptor beta (TRb), THRB (gene 7068) (UniProt P10828). As to the kind of experiment: ATG_hTRb_XSP1: Attagene TRANS-FACTORIAL Multi-Species (XSP1) HepG2 Assay for human Thyroid hormone Receptor beta (TRb) (AID 2283808). The gist of the method: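 Readout is reporter mRNA induction measured by RT-PCR, fluorescent labelling and capillary electrophoresis, fitted upward relative to DMSO. Transiently transfected human HepG2 cells expressing NR-Gal4 chimeras were dosed for 24 h, medium containing 3 nM 6-alpha-fluorotestosterone.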

The target of assay [4] is zebrafish Thyroid Hormone Receptor beta (TRb), thrb (gene 30607) (UniProt Q9PVE4). Briefly: ATG_zfTRb_XSP1: Attagene TRANS-FACTORIAL Multi-Species (XSP1) HepG2 Assay for zebrafish Thyroid Hormone Receptor beta (TRb) (AID 2283809). The gist of the method:
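HepG2 cells transiently transfected with multiplexed GAL4-UAS reporter units expressing chimeric zebrafish TRb–Gal4. Dosed 24 h with 3 nM 6-alpha-fluorotestosterone present; reporter mRNA measured by RT-PCR, HpaI digestion and capillary electrophoresis; gain of signal versus DMSO.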

Assay [5] is described as follows: ATG_XTT_Cytotoxicity_XSP1: Cytotoxicity Assessment in the Attagene TRANS-FACTORIAL Multi-Species (XSP1) HepG2 Assay (AID 2283810). In outline: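 XTT viability readout taken at 24 hours post-dosing in HepG2 liver cells co-treated with 3 nM 6-alpha-fluorotestosterone. Signal loss relative to DMSO controls reflects cytotoxicity.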
Assay [6] is described as follows: ATG_M_06_XSP2: Attagene TRANS-FACTORIAL Multi-Species (XSP2) HepG2 Assay for M06 Transcription Factor (Internal Marker) (AID 2283811).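 Also: hits are increases in signal above the DMSO baseline.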 In outline:
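Cells of the human liver line HepG2 carried transfected reporter transcription units and were treated for 24 h. Induced reporter transcripts were detected by fluorescence after RT-PCR and capillary electrophoresis, with activity fitted in the gain direction against DMSO.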

Assay [7] deals with turtle Estrogen Receptor (ERa), gene 101933533. Briefly: ATG_trERa_XSP2: Attagene TRANS-FACTORIAL Multi-Species (XSP2) HepG2 Assay for turtle Estrogen Receptor (ERa) (AID 2283812).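 Also: actives raise reporter signal above DMSO so AC50 reflects agonist activity.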 In outline:
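Readout is reporter mRNA quantified by RT-PCR with capillary electrophoresis after 24 h compound exposure, increase relative to DMSO. Uses transiently transfected human HepG2 liver cells carrying a chimeric turtle ERa-Gal4 receptor driving GAL4-UAS reporters.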

The target of assay [8] is zebrafish Estrogen Receptor (ER1), esr1 (gene 259252) (UniProt P57717). As to the kind of experiment: ATG_zfER1_XSP2: Attagene TRANS-FACTORIAL Multi-Species (XSP2) HepG2 Assay for zebrafish Estrogen Receptor (ER1) (AID 2283816). In outline:
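After 24 h compound exposure, RNA from transfected HepG2 cells was reverse-transcribed and reporter transcripts resolved by capillary electrophoresis. The TRANS format reads exogenous zebrafish ER1-Gal4 chimera activity on GAL4-UAS elements; gain of signal against DMSO.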

Assay [9] addresses chicken Estrogen Receptor (ERa), ESR1 (gene 396099) (UniProt P06212). As to the kind of experiment: ATG_chERa_XSP2: Attagene TRANS-FACTORIAL Multi-Species (XSP2) HepG2 Assay for chicken Estrogen Receptor (ERa) (AID 2283817).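 Also: actives raise reporter signal above DMSO so AC50 reflects ER activation.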 The gist of the method:
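Exogenous chicken ERa-Gal4 chimera activity was assessed in transfected human liver HepG2 cells after 24 h of treatment. Induced reporter mRNA was quantified fluorescently by capillary electrophoresis, with DMSO as baseline.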

For assay [10], the system named is zebrafish Estrogen Receptor (ER2a), gene 317734. Briefly: ATG_zfER2a_XSP2: Attagene TRANS-FACTORIAL Multi-Species (XSP2) HepG2 Assay for zebrafish Estrogen Receptor (ER2a) (AID 2283818).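 Also: hits raise reporter mRNA so AC50 reflects activation of zebrafish ER2a.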 In outline: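 Multiplexed trans-reporter readout: RT-PCR then capillary electrophoresis of reporter transcripts after 24 h compound treatment. Human HepG2 carries transfected zebrafish ER2a-Gal4 chimera; 3 nM 6-alpha-fluorotestosterone plus 1.5 nM norgestrel present. Induction scored against DMSO.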

In assay [11] the test system is frog Estrogen Receptor (ER), gene 398734. Briefly: ATG_frER1_XSP2: Attagene TRANS-FACTORIAL Multi-Species (XSP2) HepG2 Assay for frog Estrogen Receptor (ER) (AID 2283821).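 Also: hits raise reporter mRNA above DMSO baseline so potency means agonist or activator.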 In outline: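 Gain-of-signal mRNA reporter assay, HepG2 human liver cells, 24 h dosing; transcripts read by fluorescent RT-PCR fragment analysis, DMSO as negative control.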
For assay [12], the system named is zebrafish Estrogen Receptor (ER2b), gene 317733. As to the kind of experiment: ATG_zfER2b_XSP2: Attagene TRANS-FACTORIAL Multi-Species (XSP2) HepG2 Assay for zebrafish Estrogen Receptor (ER2b) (AID 2283823).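 Also: fitted upward as reporter gain over DMSO so potency reflects activation.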 In outline: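 HepG2 human liver cells transiently transfected with multiplexed GAL4-UAS reporter units expressing chimeric NR-Gal4 proteins; compounds dosed for 24 h. Reporter mRNA quantified by RT-PCR, 6-FAM labelling and capillary electrophoresis; gain-of-signal fitted against DMSO baseline.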

The test system of assay [13] is frog Estrogen Receptor (ER2), gene 100174814. Briefly: ATG_frER2_XSP2: Attagene TRANS-FACTORIAL Multi-Species (XSP2) HepG2 Assay for frog Estrogen Receptor (ER2) (AID 2283828). In outline:
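Induction of reporter mRNA, baseline set by DMSO, is the endpoint. The panel was run in transfected HepG2 cells over 24 h, with 3 nM 6-alpha-fluorotestosterone and 1.5 nM norgestrel present to stimulate androgen receptor.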

Assay [14] deals with Peroxisome proliferator-activated receptor gamma (Homo sapiens) (UniProt P37231). As to the kind of experiment: ATG_hPPARg_XSP2: Attagene TRANS-FACTORIAL Multi-Species (XSP2) HepG2 Assay for human Peroxisome Proliferator-activated Receptor gamma (PPARg) (AID 2283829).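 Also: actives raise reporter mRNA above DMSO so AC50 reflects PPARg activation.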 In outline:
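Reporter transcripts were measured by RT-PCR, fluorescent labeling, HpaI digestion and capillary electrophoresis, relative to DMSO, 24 h post-dosing. Transiently transfected HepG2 expressed NR-Gal4 chimeras regulating GAL4-UAS reporters; medium contained 3 nM 6-alpha-fluorotestosterone plus 1.5 nM norgestrel.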

Assay [15] deals with GAL4 Transcription Factor (Internal Marker), GAL4 (gene 855828) (UniProt P04386). As to the kind of experiment: ATG_GAL4_XSP2: Attagene TRANS-FACTORIAL Multi-Species (XSP2) HepG2 Assay for GAL4 Transcription Factor (Internal Marker) (AID 2283814).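 Also: GAL4 reporter mRNA background control in MRTU transfected cells not a receptor target.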 In outline: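 Background-control readout: gain-of-signal fitted against DMSO. After 24 h exposure of transfected HepG2 (MRTU, GAL4-UAS reporters; 3 nM 6-alpha-fluorotestosterone, 1.5 nM norgestrel present), transcripts quantified by RT-PCR and capillary electrophoresis fluorescence.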

For assay [16], the system named is chicken Androgen Receptor (AR), gene 422165. As to the kind of experiment: ATG_chAR_XSP2: Attagene TRANS-FACTORIAL Multi-Species (XSP2) HepG2 Assay for chicken Androgen Receptor (AR) (AID 2283819).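 Also: hits raise reporter mRNA above DMSO so potency is for activation.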 The gist of the method: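 Readout is reporter mRNA induction via RT-PCR/capillary electrophoresis after 24 h chemical exposure, positive direction relative to DMSO. Transiently transfected HepG2 express chimeric chicken AR–GAL4; AR stimulated by 3 nM 6-alpha-fluorotestosterone and 1.5 nM norgestrel.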

Assay [17] deals with frog Androgen Receptor (AR), gene 399456. Briefly: ATG_frAR_XSP2: Attagene TRANS-FACTORIAL Multi-Species (XSP2) HepG2 Assay for frog Androgen Receptor (AR) (AID 2283824).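 Also: reporter mRNA from GAL4-UAS units driven by Xenopus AR-Gal4 chimera; actives raise reporter signal above DMSO so AC50 reflects agonist-like induction.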 The gist of the method:
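Reporter transcript induction, read by RT-PCR with fluorescent capillary electrophoresis, in human liver HepG2 cells carrying an exogenous Xenopus AR-Gal4 fusion and GAL4-driven reporters; chemical exposure 24 hours, activity scored upward against DMSO controls.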

The target in assay [18] is Estrogen receptor (Homo sapiens) (UniProt P03372). As to the kind of experiment: ATG_hERa_XSP2: Attagene TRANS-FACTORIAL Multi-Species (XSP2) HepG2 Assay for human Estrogen Receptor (ERa) (AID 2283827). In outline:
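Trans-activation of exogenous human ERa-Gal4 chimera read in HepG2 as reporter transcript after 24 h exposure; medium included 3 nM 6-alpha-fluorotestosterone and 1.5 nM norgestrel. Quantified by RT-PCR with capillary electrophoresis, positive-direction fitting against DMSO.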

Assay [19] addresses Nuclear receptor subfamily 1 group I member 2 (Mus musculus) (UniProt O54915). As to the kind of experiment: ATG_mPXR_XSP2: Attagene TRANS-FACTORIAL Multi-Species (XSP1) HepG2 Assay for mouse Pregnane X Receptor (PXR) (AID 2283831). In outline:
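Reporter transcripts measured after 24 h dosing by RT-PCR with 6-FAM labelling, HpaI digestion and capillary electrophoresis. Transiently transfected HepG2 with NR-Gal4 chimeras; increase over DMSO baseline scored.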

The target in assay [20] is zebrafish Thyroid Hormone Receptor alpha (TRa), thraa (gene 30670) (UniProt Q98867). Briefly: ATG_zfTRa_XSP2: Attagene TRANS-FACTORIAL Multi-Species (XSP1) HepG2 Assay for zebrafish Thyroid Hormone Receptor alpha (TRa) (AID 2283832).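 Also: actives raise zebrafish TRa-Gal4 reporter transcript above DMSO baseline.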 In outline: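 Chimeric zebrafish TRa-Gal4 activity read in transfected human HepG2 as GAL4-UAS reporter transcripts, 24 h post-dose, via RT-PCR with labeled primer extension and capillary electrophoresis. Medium also carries 3 nM 6-alpha-fluorotestosterone and 1.5 nM norgestrel; DMSO baseline.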

Sequence of zebrafish Thyroid Hormone Receptor alpha (TRa), thraa (gene 30670) (Q98867 whole entry, looked up, the tested form may be a part): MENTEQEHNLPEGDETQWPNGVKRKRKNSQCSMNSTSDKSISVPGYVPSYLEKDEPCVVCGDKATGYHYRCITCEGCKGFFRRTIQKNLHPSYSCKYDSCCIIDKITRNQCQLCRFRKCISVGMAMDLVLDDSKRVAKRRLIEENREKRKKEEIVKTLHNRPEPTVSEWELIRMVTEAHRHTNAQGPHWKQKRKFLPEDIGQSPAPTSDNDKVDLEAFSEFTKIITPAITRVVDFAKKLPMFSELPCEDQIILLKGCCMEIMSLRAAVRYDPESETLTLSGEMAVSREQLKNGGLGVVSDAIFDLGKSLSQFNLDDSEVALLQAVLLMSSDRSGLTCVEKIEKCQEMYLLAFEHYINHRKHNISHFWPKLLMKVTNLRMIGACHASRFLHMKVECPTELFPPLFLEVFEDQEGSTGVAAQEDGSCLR
Sequence of zebrafish Thyroid Hormone Receptor beta (TRb), thrb (gene 30607) (Q9PVE4 whole entry, looked up, the tested form may be a part): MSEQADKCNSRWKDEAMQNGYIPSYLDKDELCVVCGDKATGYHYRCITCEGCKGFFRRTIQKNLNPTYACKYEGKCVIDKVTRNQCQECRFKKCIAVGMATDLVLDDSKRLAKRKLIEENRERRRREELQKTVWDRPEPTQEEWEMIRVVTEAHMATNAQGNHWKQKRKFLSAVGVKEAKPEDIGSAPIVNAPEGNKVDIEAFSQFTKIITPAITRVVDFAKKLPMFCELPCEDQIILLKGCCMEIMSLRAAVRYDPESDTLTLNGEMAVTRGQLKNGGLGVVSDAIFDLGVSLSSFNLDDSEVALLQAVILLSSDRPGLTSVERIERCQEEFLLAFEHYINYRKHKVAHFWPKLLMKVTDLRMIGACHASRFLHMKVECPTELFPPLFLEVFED
Sequence of human Thyroid hormone Receptor beta (TRb), THRB (gene 7068) (P10828 whole entry, looked up, the tested form may be a part): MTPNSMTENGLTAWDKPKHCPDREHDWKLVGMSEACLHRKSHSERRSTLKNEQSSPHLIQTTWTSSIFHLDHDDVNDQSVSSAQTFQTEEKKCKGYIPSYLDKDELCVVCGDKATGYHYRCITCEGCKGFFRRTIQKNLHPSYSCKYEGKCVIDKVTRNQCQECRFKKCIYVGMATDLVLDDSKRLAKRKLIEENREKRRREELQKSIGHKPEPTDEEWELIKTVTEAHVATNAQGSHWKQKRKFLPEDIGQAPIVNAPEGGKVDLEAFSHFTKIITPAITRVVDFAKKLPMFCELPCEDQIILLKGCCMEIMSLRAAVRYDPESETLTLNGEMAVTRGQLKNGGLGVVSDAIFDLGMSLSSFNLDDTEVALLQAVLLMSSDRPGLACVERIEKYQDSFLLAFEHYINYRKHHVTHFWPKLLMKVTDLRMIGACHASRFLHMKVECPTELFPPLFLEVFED
Sequence of human Thyroid hormone Receptor alpha (TRa), THRA (gene 7067) (P10827 whole entry, looked up, the tested form may be a part): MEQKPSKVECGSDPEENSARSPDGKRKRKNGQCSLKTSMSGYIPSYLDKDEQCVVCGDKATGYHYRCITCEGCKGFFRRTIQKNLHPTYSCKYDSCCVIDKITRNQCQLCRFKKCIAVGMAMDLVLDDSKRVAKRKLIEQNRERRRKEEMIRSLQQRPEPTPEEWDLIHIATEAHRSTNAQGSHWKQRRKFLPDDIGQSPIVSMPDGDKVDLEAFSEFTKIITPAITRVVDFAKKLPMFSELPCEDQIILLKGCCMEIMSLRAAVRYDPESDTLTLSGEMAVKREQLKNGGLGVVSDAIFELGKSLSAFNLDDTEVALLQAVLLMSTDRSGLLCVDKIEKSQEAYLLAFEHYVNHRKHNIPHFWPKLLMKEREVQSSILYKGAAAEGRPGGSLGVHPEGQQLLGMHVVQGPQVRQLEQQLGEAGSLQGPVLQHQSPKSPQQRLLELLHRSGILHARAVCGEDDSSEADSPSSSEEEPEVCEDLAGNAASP
Sequence of Peroxisome proliferator-activated receptor gamma (Homo sapiens) (P37231 whole entry, looked up, the tested form may be a part): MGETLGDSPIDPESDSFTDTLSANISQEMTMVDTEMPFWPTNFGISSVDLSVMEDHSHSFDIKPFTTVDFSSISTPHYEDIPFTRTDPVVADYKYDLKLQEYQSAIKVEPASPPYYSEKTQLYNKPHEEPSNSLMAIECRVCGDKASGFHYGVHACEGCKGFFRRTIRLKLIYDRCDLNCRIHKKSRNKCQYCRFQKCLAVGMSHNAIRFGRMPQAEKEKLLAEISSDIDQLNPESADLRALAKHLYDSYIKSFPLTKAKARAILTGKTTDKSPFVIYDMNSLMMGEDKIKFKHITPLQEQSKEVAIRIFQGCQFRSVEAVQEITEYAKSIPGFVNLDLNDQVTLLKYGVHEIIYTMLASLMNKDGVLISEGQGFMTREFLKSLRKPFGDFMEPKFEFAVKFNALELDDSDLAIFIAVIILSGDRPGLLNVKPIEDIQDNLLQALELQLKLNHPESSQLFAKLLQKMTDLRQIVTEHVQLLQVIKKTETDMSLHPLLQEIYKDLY
Sequence of chicken Estrogen Receptor (ERa), ESR1 (gene 396099) (P06212 whole entry, looked up, the tested form may be a part): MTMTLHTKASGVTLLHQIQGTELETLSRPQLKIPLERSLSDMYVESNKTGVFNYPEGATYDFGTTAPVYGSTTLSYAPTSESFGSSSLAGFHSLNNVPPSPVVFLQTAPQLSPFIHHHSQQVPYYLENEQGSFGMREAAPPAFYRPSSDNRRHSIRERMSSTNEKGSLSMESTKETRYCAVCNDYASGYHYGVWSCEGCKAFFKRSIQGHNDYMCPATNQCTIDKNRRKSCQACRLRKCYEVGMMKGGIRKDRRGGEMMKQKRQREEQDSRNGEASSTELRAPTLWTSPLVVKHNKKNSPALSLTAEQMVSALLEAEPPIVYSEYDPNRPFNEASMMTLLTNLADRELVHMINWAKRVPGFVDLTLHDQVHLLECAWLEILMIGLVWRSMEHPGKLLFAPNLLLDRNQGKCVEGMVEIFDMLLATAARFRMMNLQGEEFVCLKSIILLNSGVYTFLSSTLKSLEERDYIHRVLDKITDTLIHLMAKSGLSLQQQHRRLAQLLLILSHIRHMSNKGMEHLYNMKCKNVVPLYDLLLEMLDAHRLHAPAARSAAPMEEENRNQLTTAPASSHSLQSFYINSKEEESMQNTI
Sequence of zebrafish Estrogen Receptor (ER1), esr1 (gene 259252) (P57717 whole entry, looked up, the tested form may be a part): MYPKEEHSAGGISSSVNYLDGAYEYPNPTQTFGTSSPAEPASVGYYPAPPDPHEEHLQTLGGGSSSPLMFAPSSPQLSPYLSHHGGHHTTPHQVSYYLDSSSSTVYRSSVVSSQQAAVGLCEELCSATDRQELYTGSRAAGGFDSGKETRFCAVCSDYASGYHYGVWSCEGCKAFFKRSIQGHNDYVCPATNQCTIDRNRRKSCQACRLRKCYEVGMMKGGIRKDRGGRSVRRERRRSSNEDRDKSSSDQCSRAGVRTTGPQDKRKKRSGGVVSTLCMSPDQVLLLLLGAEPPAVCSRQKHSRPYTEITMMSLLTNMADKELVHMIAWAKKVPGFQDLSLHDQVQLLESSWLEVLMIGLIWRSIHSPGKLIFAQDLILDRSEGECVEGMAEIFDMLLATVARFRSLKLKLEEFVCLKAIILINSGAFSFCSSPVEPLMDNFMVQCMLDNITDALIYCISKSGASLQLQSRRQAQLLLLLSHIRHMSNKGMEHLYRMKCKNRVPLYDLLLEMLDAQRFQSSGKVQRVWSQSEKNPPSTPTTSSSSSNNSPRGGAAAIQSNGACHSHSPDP
Sequence of Estrogen receptor (Homo sapiens) (P03372 whole entry, looked up, the tested form may be a part): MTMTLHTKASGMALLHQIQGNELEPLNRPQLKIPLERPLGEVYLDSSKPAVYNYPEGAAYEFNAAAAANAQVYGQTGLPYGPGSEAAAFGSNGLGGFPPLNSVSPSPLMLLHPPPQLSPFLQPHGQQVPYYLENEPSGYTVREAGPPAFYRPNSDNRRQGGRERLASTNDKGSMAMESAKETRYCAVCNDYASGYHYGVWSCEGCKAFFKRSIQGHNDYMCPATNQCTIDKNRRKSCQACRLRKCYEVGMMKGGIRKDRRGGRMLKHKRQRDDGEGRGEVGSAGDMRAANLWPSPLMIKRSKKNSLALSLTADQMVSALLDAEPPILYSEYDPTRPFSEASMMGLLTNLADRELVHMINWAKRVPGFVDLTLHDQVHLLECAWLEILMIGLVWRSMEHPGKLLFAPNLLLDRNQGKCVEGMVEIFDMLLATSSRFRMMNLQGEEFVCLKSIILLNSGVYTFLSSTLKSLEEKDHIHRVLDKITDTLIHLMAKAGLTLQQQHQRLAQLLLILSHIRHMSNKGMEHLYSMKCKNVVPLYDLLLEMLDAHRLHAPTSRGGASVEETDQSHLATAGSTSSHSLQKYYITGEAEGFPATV
Sequence of Nuclear receptor subfamily 1 group I member 2 (Mus musculus) (O54915 whole entry, looked up, the tested form may be a part): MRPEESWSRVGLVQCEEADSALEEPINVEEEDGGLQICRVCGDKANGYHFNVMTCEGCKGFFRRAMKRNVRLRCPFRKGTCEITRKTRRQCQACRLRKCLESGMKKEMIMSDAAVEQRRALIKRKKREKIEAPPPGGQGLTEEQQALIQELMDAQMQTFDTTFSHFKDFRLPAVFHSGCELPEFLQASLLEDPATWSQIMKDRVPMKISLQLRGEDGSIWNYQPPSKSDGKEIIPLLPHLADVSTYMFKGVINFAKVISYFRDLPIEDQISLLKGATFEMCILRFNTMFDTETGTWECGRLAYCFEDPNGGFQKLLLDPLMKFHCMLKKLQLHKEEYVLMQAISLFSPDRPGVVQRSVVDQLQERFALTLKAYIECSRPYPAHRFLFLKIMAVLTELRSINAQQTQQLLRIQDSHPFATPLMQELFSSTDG

Regarding `C[C@]12CC[C@H]3C(=CCc4cc(O)ccc43)[C@@H]1CCC2=O`, the call in assay [1], in assay [2], in assay [3], in [4], in [5] and in [6] was inactive. For the same compound, in [14], the compound was classed as inactive. Further, the half-maximal activity concentration (AC50) is 12.9 nM (active) in assay [7]; 86 nM (active) in [8]; 14.6 nM (active) in assay [9]; 14.7 nM (active) in assay [10]; 15.9 nM (active) in [11]; 25.8 nM (active) in assay [12]. In assay [13], the AC50 was 22.8 nM (active).
Consider `O=C(c1ccccc1)c1ccc(O)cc1O`, for which the compound was called inactive in [1], in [2], in assay [3], in [4], in assay [6] and in assay [15]. The outcome in [16], in assay [17], in assay [14], in assay [19] and in assay [20] was inactive. Besides, the half-maximal activity concentration (AC50) was 2810 nM (active) in assay [7]; 10000 nM (active) in assay [8]; 2770 nM (active) in assay [9]; 4680 nM (active) in assay [10]; 3760 nM (active) in assay [11]; 5040 nM (active) in [12]. Moreover, the concentration at half-maximal activity (AC50) in assay [18] is 2310 nM (active); in assay [13], 2730 nM (active).
